# Results taken from ChEMBL document CHEMBL3433997, “St. Jude Leishmania screening dataset” (2016).
# Key:
# Assay type in all cases: functional
# [1] = target: Solute carrier family 2, facilitated glucose transporter member 1 (Homo sapiens) (UniProt P11166); experiment: ST_JUDE_LEISH: Cytotoxicity at 2uM final concentration against transgenic Leishmania Mexicana promastigotes LmGLUT1 that are glucose transport deficient and complemented with the human glucose transporter GLUT1. Activity is measured by DNA content using SYBR green in vitro
# [2] = target: Hexose transporter 1 (Plasmodium falciparum) (UniProt O97467); experiment: ST_JUDE_LEISH: Cytotoxicity at 2uM final concentration against transgenic Leishmania Mexicana promastigotes LmPfHT that are glucose transport deficient and complemented with the Plasmodium falciparum hexose transporter. Activity is measured by DNA content using SYBR green in vitro
# [3] = target: Glucose transporter (Leishmania mexicana) (UniProt O61059); experiment: ST_JUDE_LEISH: Cytotoxicity at 2uM final concentration against transgenic Leishmania Mexicana promastigotes LmGT2 that are glucose transport deficient and complemented with the L. Mexicana glucose transporter 2. Activity is measured by DNA content using SYBR green in vitro
# Sequence of Solute carrier family 2, facilitated glucose transporter member 1 (Homo sapiens) (P11166 whole entry): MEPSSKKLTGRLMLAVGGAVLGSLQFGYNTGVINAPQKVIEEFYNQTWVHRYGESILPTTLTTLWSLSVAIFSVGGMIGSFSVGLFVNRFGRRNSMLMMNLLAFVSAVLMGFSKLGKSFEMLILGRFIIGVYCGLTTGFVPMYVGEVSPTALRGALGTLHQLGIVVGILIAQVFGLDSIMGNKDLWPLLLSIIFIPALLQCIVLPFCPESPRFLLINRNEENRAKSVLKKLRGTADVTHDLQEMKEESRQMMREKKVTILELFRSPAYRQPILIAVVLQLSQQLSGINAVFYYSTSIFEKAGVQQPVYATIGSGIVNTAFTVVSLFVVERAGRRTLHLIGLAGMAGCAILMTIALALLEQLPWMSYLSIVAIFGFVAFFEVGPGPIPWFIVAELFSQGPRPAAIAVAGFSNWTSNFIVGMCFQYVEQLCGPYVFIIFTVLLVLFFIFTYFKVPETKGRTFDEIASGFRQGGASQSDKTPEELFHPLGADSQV
smiles,measurement,setting,value
Nc1nc(N)c2c(Sc3ccccc3)cccc2n1,inhibition,[1],3.38%
same,inhibition,[2],3.48%
same,inhibition,[3],2.7%
O=C(Nc1ccc(N2CCN(Cc3ccccc3)CC2)cc1)c1cccs1,inhibition,[1],0.15%
same,inhibition,[2],0.83%
same,inhibition,[3],-1.68%
Oc1cc2c(cc1CN1CCN(Cc3ccc(Cl)s3)CC1)CCC2,inhibition,[1],2.02%
same,inhibition,[2],4.66%
same,inhibition,[3],1.82%
CN(C)Cc1ccc(-c2ccc3ccnc(N)c3c2)cc1,inhibition,[1],3.2%
same,inhibition,[2],4.43%
same,inhibition,[3],1.95%
Cc1cc(N)c2cc(NC(=O)/C=C/c3ccc([N+](=O)[O-])cc3)ccc2n1,inhibition,[1],3.11%
same,inhibition,[2],1.19%
same,inhibition,[3],0.94%
CCCCCn1c(Sc2ccc(C#N)c([N+](=O)[O-])c2)nnc1-c1ccc(OC)cc1,inhibition,[1],9.26%
same,inhibition,[2],6%
same,inhibition,[3],4.8%
CCCCC(CC)NC(=O)[C@H]1CNCCN1C(=O)CCCc1ccccc1 (some centres undefined),inhibition,[1],1.73%
same,inhibition,[2],1.94%
same,inhibition,[3],-0.61%
CCCCNc1c(CC)c(C)c(C#N)c2nc3ccccc3n12,inhibition,[1],29.1%
same,inhibition,[2],51.4%
same,inhibition,[3],21.8%
COc1cccc2cc(C(=O)N[C@@H](CC(C)C)C(=O)N[C@H](C=NNC(=O)OC(C)(C)C)CC(C)C)oc12,inhibition,[1],2.6%
same,inhibition,[2],1.47%
same,inhibition,[3],0.48%
CCCCc1ccc(NC(=O)Nc2ccc3c(c2)CCNCC3)cc1,inhibition,[1],0.82%
same,inhibition,[2],2.05%
same,inhibition,[3],1.65%
CCOC(=O)C1=C(C)N=c2sc(=Cc3cc(Cl)ccc3O)c(=O)n2C1c1ccc2c(c1)OCO2 (centres undefined),inhibition,[1],0.16%
same,inhibition,[2],0.7%
same,inhibition,[3],1.37%
CCOC(=O)c1cccc(NC(=O)Nc2cccc(-c3ncc(OCCCN)c4c3nc(-c3nonc3N)n4CC)c2)c1,inhibition,[1],2.41%
same,inhibition,[2],3.25%
same,inhibition,[3],3.37%
CN(C)c1ccc(-c2ccc(C(=O)NC3CCN(Cc4ccc(C(C)(C)C)cc4)CC3)s2)cc1,inhibition,[1],2.66%
same,inhibition,[2],1.51%
same,inhibition,[3],-2.12%
